# An excerpt weighted towards active compounds, which were near 11% of everything screened.
# HttQ103 aggreg: inhibitors of mutant huntingtin aggregate formation in PC12 cells; Potency, µM (series often up to 46.1 µM), inactives show at the top dose activity change, negative = inhibition, actives largely listed as inhibitors; PC12 HttQ103-GFP aggregates, Acumen cytometry, 40 h; 220,000 compounds, 1.1% hits; also: potency is read from the fitted curve at half-maximal effect; % is scaled to controls: 0 for no effect and ±100 for the full control effect; nearly all actives have a fitted effect of over 60% in size
#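 PC12/HTTQ103-GFP, ecdysone-inducible; teb 100 nM; cpd qHTS titration; GFP aggregates read on laser cytometer, Ex 488/Em 500-530 nm.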
# ALDH1A1 inh-1: blocks purified human ALDH1A1 activity; P00352; Purified ALDH1A1, NADH fluorescence, propionaldehyde substrate; Potency, µM (highest dose often 75.3 µM), without a hit: at the top dose activity, negative = inhibition, hits mostly inhibitors; 220,000 compounds, 7.3% hits; AID 1030; active = well fitted inhibition curve with a large enough effect, not every such curve was filed as active; inconclusive = small, poorly fitted or top-dose-only effect, or another doubt; inactive = no such curve, though single readings can be large or run the other way;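 also: potency is read from the fitted curve at half-maximal effect; plate controls were no enzyme wells and a reference inhibitor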
# RGS12 GoLoco inh: RGS12 GoLoco-Gai1 interaction inhibition | P63096 | Gai1:RGS12 GoLoco peptide FP, rhodamine, 10 min | Potency, µM (series often up to 61.6 µM), for inactives: at the highest dose activity, negative = inhibition, usual class: inhibitors | 230,000 compounds, 0.44% hits | AID 880; active = well fitted inhibition curve with a large enough effect, not every such curve was filed as active; inactive = no such curve, though single readings can be large or run the other way; also: potency is read from the fitted curve at half-maximal effect; % is scaled to controls: 0 for no effect and ±100 for the full control effect; nearly all actives have a fitted effect of over 30% in size
# Target sequence (P63096 whole entry, looked up): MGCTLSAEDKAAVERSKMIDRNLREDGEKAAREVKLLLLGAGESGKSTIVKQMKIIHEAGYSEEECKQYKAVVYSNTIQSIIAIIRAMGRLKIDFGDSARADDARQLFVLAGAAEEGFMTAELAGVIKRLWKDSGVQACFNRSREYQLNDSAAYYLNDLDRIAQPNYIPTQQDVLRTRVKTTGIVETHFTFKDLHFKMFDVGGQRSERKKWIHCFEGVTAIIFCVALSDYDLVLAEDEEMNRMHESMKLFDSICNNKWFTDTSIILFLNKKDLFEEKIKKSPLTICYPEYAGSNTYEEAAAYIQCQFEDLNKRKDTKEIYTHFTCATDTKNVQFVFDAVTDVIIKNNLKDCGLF
# HPGD block: inhibitors of human 15-hydroxyprostaglandin dehydrogenase (HPGD) | purified HPGD, NADH fluorescence kinetic, PGE2 substrate | Potency, µM, for the others: top-dose activity change, negative = inhibition, usual class: inhibitors | 150,000 compounds, 4.3% hits | AID 894; active = well fitted inhibition curve with a large enough effect, not every such curve was filed as active; inconclusive = small, poorly fitted or top-dose-only effect, or another doubt; inactive = no such curve, though single readings can be large or run the other way; also: potency is read from the fitted curve at half-maximal effect; % is scaled to controls: 0 for no effect and ±100 for the full control effect
#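 NADH formation kinetics: reaction with 30 uM PGE2 and 1 mM NAD+ (final), 20 nM enzyme, Tris-HCl pH 8 with Tween 20, after 15 min compound preincubation at room temperature. Fluorescence change, last versus first of five reads.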
# PNC assembly inh: perinucleolar compartment assembly inhibition; PC3M PTB-GFP, PNC prevalence imaging, 16 h; stronger effect = lower value; activity change (PNC), negative = inhibition, % at 10 µM; 140,000 compounds, 3.1% hits;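 active = readout at or below -70, meaning at least 70% loss of cells showing the perinucleolar compartment, a nuclear body marking cancer cells; inconclusive = readout between -30 and a set limit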;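 also: plate controls were DMSO wells for no effect and camptothecin positive control wells for full effect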
#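 Read-out is percentage of cells bearing a perinucleolar compartment, from automated 20x imaging of fixed, Hoechst-stained PC3M PTB-GFP cells. Cells were seeded 4 h, then exposed 16 h to compound (23 nl of library stock) in duplicate plates.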
# HTT cytoprotect: Huntington cell model cytoprotection by ATP luminescence | 230,000 compounds, 0.14% hits | PC12 HTT-Q103 induced, cytoprotection, ATP luminescence, 40 h | Potency, µM (highest dose often 56.4 µM), for the others: cytoprotection (ATP increase), actives largely listed as activators | AID 1471; also: potency is read from the fitted curve at half-maximal effect; % of control where 0% means no effect; nearly all actives have a fitted effect of over 45% in size
#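 Rat PC12, Q103 Htt exon1-GFP fusion, ecdysone promoter; tebufenozide inducer 100 nM final; compound titration; qHTS, 1500 cells/well; ATPlite luminescent read.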
# ALDH1A1 inh-2: Confirms inhibition of human ALDH1A1 with counterscreen; AID 493210; 90 compounds, 90% hits; shares compounds with ALDH1A1 inh-1; Potency, µM (series often up to 57.1 µM), inactives show at the top dose activity change, negative = inhibition, actives largely listed as inhibitors; purified ALDH1A1, NADH fluorescence, propionaldehyde/NAD+; calls by dose curve
# An asterisk follows results filed as active; u = inconclusive; x = no result given; [ ] = dose if it differs, or a comment. Unless noted, calls follow the shape of the dose curve; as a rule, active = well fitted curve in the direction sought with a large enough effect; inconclusive = small, poorly fitted or top-dose-only effect, or another doubt; inactive = no such curve, though single readings can be large; an effect the other way counts as inactive or inconclusive.
SMILES,HttQ103 aggreg,ALDH1A1 inh-1,RGS12 GoLoco inh,HPGD block,PNC assembly inh,HTT cytoprotect,ALDH1A1 inh-2
CN(C)CCSCCO,x,11%[13.5 µM],-2%[14.2 µM],-3%,x,15%[10 µM],x
CN1CCN(c2ncc3nc(-c4ccc(F)cc4)c(=O)n(Cc4cccs4)c3n2)CC1,x,u,4%,x,x,-74%,x
CC[C@H](C)[C@H](NC(=O)OCC1c2ccccc2-c2ccccc21)C(=O)O,x,0.45µM*,-10%,-3%,x,-45%[1.9 µM],1µM*
CC1=C(C(=O)OCc2ccccc2)C(/C=C/c2ccccc2)NC(=S)N1 (stereo not drawn),u,0.2µM*,4%,-28%,14,-12%[10 µM],0.2µM*
O=C(Cn1ncc2c3ccccc3n(Cc3ccccc3)c2c1=O)NCc1ccco1,10%[9.22 µM],x,7%,x,x,2%[10 µM],x
COC(=O)c1ccc(Oc2nc3c(c(=O)n(C)c(=O)n3C)n2CCC(C)C)cc1,-20%,0.045µM*,-18%,-18%,38,4%,0.1µM*
CCOC(=O)N1CCN(Cc2nc3c(c(=O)n(C)c(=O)n3C)n2CCC(C)C)CC1,14%,0.22µM*,-21%,-16%,u,-87%,0.18µM*
O=C(CSc1ccccn1)Nc1nc2ccccc2s1,-12%,-7%,5%,-5%,34,7%[10 µM],x
COc1ccc(CNC(=O)C(c2ccco2)N(Cc2cccs2)C(=O)Cc2cccs2)cc1 (stereo not drawn),-28%,0.63µM*,17%,-24%,-12,4%[10 µM],1.3µM*

# From PubChem
